Pol kappa inh-1: inhibitors of human DNA polymerase kappa; Q9UBT6; purified Pol kappa, fluorescent DNA synthesis assay, 10 min; Potency, µM (titrated, usually from 107 µM), for the others: at the highest dose activity, negative = inhibition, usual class: inhibitors; 0.53% of 400,000 active; AID 588579; also: potency is read from the fitted curve at half-maximal effect; % is scaled to controls: 0 for no effect and ±100 for the full control effect
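Pol kappa 10 nM + cpd, 15 min RT; start w/ substrate 50 nM final; fluorescence kinetic read, 0 and 10 min. Neg ctrl: buffer, no enzyme.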
FEN1 inh: blocks human flap endonuclease 1. 0.35% of 390,000 active. Recombinant FEN1 flap cleavage, fluorescence, 15 min. P39748. Potency, µM (top dose mostly 114 µM), for the others: top-dose activity change, negative = inhibition, most hits filed as inhibitors; also: potency is read from the fitted curve at half-maximal effect; % is scaled to controls: 0 for no effect and ±100 for the full control effect; nearly all actives have a fitted effect of over 65% in size
Target sequence (P39748 whole entry, looked up): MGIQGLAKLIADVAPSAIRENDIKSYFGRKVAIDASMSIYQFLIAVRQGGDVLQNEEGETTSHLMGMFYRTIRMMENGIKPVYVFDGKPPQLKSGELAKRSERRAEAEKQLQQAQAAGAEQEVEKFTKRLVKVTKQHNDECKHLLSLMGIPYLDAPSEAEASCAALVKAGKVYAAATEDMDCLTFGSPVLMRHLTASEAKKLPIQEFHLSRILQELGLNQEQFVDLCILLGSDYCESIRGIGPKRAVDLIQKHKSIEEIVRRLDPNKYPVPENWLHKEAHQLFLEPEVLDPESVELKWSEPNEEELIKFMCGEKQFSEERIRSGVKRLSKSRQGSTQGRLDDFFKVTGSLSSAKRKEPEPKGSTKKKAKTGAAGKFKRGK
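Steps: FEN1 (10 nM) dispensed; compound added by pin tool; 15 min at room temperature; substrate added to 50 nM final; reads at 0 min and 15 min; data normalized and fitted (four-parameter Hill).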
Pol eta inh-1: blocks human DNA polymerase eta activity; 1.2% of 390,000 active; recombinant Pol eta, fluorescent DNA replication assay; Q9Y253; Potency, µM (doses to about 114 µM), for the others: at the highest dose activity change, negative = inhibition, hits mostly inhibitors; also: potency is read from the fitted curve at half-maximal effect; % is scaled to controls: 0 for no effect and ±100 for the full control effect
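Pol eta at 10 nM preincubated with compounds 15 min at room temperature; reaction started with fluorescent substrate (50 nM final) and read kinetically at 0 and 10 min.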
Pol iota inh: blocks human DNA polymerase iota activity | Pol iota fluorescent replication assay, 10 min | AID 588590 | Potency, µM (series often up to 115 µM), for the others: top-dose activity, negative = inhibition, actives largely listed as inhibitors | Q9UNA4 | 1% of 390,000 active; also: potency is read from the fitted curve at half-maximal effect
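Fluorescent replication assay read twice, at 0 min and 10 min after adding 50 nM (final) substrate. Enzyme (10 nM) and compounds were first incubated 15 min at room temperature; enzyme-free buffer wells were negative controls.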
WRN inhibitor: WRN helicase (human) inhibition | WRN helicase unwinding, fluorescent forked duplex, kinetic | Potency, µM (doses to about 114 µM), for inactives: at the highest dose activity change, negative = inhibition, hits mostly inhibitors | 0.46% of 360,000 active; also: potency is read from the fitted curve at half-maximal effect; % is scaled to controls: 0 for no effect and ±100 for the full control effect; nearly all actives have a fitted effect of over 55% in size
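Kinetic fluorescence helicase assay: unwinding of a quenched forked DNA duplex (100 nM final) with 2 mM ATP final raises red fluorescence (525/598 nm). Compounds sat 15 min at room temperature with 20 nM WRN beforehand.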
Pol beta inh-1: blocks human DNA polymerase beta activity; Pol beta primer extension/strand displacement, fluorescence kinetic; Potency, µM (series often up to 114 µM), for the others: top-dose activity change, negative = inhibition, actives largely listed as inhibitors; P06746; 1.3% of 340,000 active; also: potency is read from the fitted curve at half-maximal effect; % is scaled to controls: 0 for no effect and ±100 for the full control effect
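Values derive from four-parameter Hill fits of normalized kinetic data: reads at 0 and 10 min following addition of 50 nM substrate to 10 nM Pol beta preincubated 15 min with compound.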
Pol beta inh-2: Validate hits inhibiting human DNA polymerase beta | shares compounds with Pol beta inh-1 | Pol beta primer extension/strand displacement, fluorescence kinetic | Potency, µM, usual class: inhibitors | 87% of 250 active | AID 540280; calls by dose curve; also: potency is read from the fitted curve at half-maximal effect
Klenow counter: inhibits Klenow fragment polymerase in counter-screen; 250 tested, under 10 active; shares compounds with Pol beta inh-1; Klenow exo- polymerase counter-screen, fluorescent DNA substrate; activity change, negative = inhibition, % at 57.1 µM
HIV RT inh: inhibits HIV-1 reverse transcriptase in counter-screen | shares compounds with Pol beta inh-1 | HIV-1 RT polymerase activity, counter-screen | activity % (negative = inhibition, positive = activation), % at 57.1 µM | 250 tested, under 10 active
POLI cherry-pick: Inhibitors of human DNA polymerase iota, confirmation | shares compounds with Pol kappa inh-1 | Pol iota primer extension, TAMRA/BHQ fluorescence | Potency, µM, hits mostly inhibitors | 77% of 1,500 active | AID 720496; also: potency is read from the fitted curve at half-maximal effect
Pol kappa inh-2: Pol kappa (human) inhibition, cherry-pick confirmation; 76% of 920 active; AID 720501; purified Pol-kappa, fluorescent strand-displacement substrate; Potency, µM, most hits filed as inhibitors; shares compounds with Pol eta inh-1; also: potency is read from the fitted curve at half-maximal effect
Pol eta inh-2: Pol eta (human) inhibition, cherry-pick confirmation | shares compounds with Pol eta inh-1 | Pol eta primer extension, TAMRA/BHQ fluorescence, 10 min | Potency, µM, actives largely listed as inhibitors | 64% of 2,600 active | AID 720502; also: potency is read from the fitted curve at half-maximal effect
Active calls of the source: *; ? = inconclusive; . = no result given; [ ] = remark or other dose. Hits are enriched below; roughly 2.4% of the tested compounds scored in any of these assays. Unless noted, calls follow the shape of the dose curve; as a rule, active = well fitted curve in the direction sought with a large enough effect; inconclusive = small, poorly fitted or top-dose-only effect, or another doubt; inactive = no such curve, though single readings can be large; an effect the other way counts as inactive or inconclusive.

SMILES	Pol kappa inh-1	FEN1 inh	Pol eta inh-1	Pol iota inh	WRN inhibitor	Pol beta inh-1	Pol beta inh-2	Klenow counter	HIV RT inh	POLI cherry-pick	Pol eta inh-2	others
C=C(C)CCOC(=O)C(CC(=O)O)NCc1ccco1 (stereo not drawn)	?	6%	11µM*	-7%	-4%[11.6 µM]	8.9µM*	35*	-7	10	.	27*	Pol kappa inh-2=19*
Cc1oc(C(=O)O)cc1COc1cccc2cccnc12	?	?	8.9µM*	10µM*	?	10µM*	16*	-23	2	67*	?
CC(C)C(=O)N/N=C/c1ccc(OCc2ccccc2)cc1	-17%	-4%	-11%	11%	-3%	19%	.	.	.	.	.
COC(=O)c1c(NC(=O)COC(=O)c2ccc(NC(=O)CC#N)cc2)sc2c1CCCCC2	50µM*	?	28µM*	14µM*	56µM*	8.9µM*	6.3*	-21	16	24*	30*	Pol kappa inh-2=17*
Cc1cc(C)n(-c2nc(Nc3ccccc3)nc(-n3nc(C)cc3C)n2)n1	-3%	-5%	?	-1%	?	10µM*	?	-37	23	.	?
CC1CCCCC1NC(=O)COC(=O)c1c2c(nc3ccccc13)/C(=C/c1ccco1)CC2 (stereo not drawn)	10µM*	?	8.9µM*	3.5µM*	?	11µM*	18*	-27	-5	34*	21*
CN1c2ccccc2C(C)(C)C12C=Cc1cc(O)ccc1O2 (stereo not drawn)	-11%	-19%	-12%	-11%	-28%	0%	.	.	.	.	.
O=C(c1ccccc1)C(c1ccccc1)[n+]1csc2ccccc21 (stereo not drawn)	-16%	-6%	.	7%	.	.	.	.	.	.	.
CC(C)NC(=O)Cn1ccc2cc(S(=O)(=O)N3CCCCCC3)ccc21	-8%	19%	7%	-20%	.	15%	.	.	.	.	.
Nc1ccc2oc(=O)ccc2c1I	13%[60.1 µM]	.	.	.	.	.	.	.	.	.	.
O=C(CCCn1c(SCC(=O)c2ccc(O)c(O)c2)nc2ccccc2c1=O)NCC1CCCO1 (stereo not drawn)	20µM*	-22%	20µM*	14µM*	22µM*	7.9µM*	10*	-25	-12	.	60*
O=C(O)/C=C\c1ccc(Cn2ccnc2)cc1	-8%[19.4 µM]	.	.	.	.	.	.	.	.	.	.
COc1ccc(NC(=O)c2cc(-c3ccco3)nc3ccccc23)cc1S(=O)(=O)N1CCOCC1	40µM*	?	16µM*	?	?	2µM*	10*	-10	-9	15*	17*

High-throughput results (PubChem BioAssay)
